The source made the active and inactive calls. The calls were made as follows: active = hit-call score of the fitted dose curve at least 0.9, where 1 is the maximum; inactive = score below 0.9.
Legend:
Details in all cases: mRNA level, 48 h; actives raise or lower the signal
[1] = read-out: Forkhead box O3 (FOXO3), FOXO3 (gene 2309); test: LTEA_HepaRG_FOXO3: Life Technologies and Expression Analysis (LTEA) Assay for Forkhead box O3 (FOXO3) using HepaRG (AID 2283459)
How it was run: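 qRT-PCR readout of FOXO3 transcript, normalized to three housekeeping genes (ACTB, GAPDH, POLR2A); gain or loss fitted against 0.5% DMSO vehicle. HepaRG cells, 48 h chemical exposure, 8-point half-log series, top 100 uM.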

[2] = read-out: ABC Transporter (ABCB1), ABCB1 (gene 5243); test: LTEA_HepaRG_ABCB1: Life Technologies and Expression Analysis (LTEA) Assay for ABC Transporter (ABCB1) using HepaRG (AID 2283460)
How it was run: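 HepaRG, 48 h exposure, 8-pt half-log series from 100 uM, 0.5% DMSO vehicle, duplicates. Readout: ABCB1 transcript by Fluidigm TaqMan qRT-PCR, housekeeping-normalized; bidirectional curve fit vs DMSO baseline.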

[3] = read-out: growth arrest and DNA damage 45 (GADD45B), GADD45B (gene 4616); test: LTEA_HepaRG_GADD45B: Life Technologies and Expression Analysis (LTEA) Assay for growth arrest and DNA damage 45 (GADD45B) using HepaRG (AID 2283461)
How it was run: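 Differentiated human HepaRG cells in serum-free induction medium exposed 48 h in duplicate to eight concentrations, top 100 uM, half-log steps, 0.5% DMSO. GADD45B mRNA by TaqMan qRT-PCR, normalized to ACTB, GAPDH, POLR2A; bidirectional fit versus DMSO.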

[4] = read-out: ABC Transporter (ABCC3), ABCC3 (gene 8714); test: LTEA_HepaRG_ABCC3: Life Technologies and Expression Analysis (LTEA) Assay for ABC Transporter (ABCC3) using HepaRG (AID 2283462)
How it was run: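 Differentiated human HepaRG cells exposed 48 h in serum-free induction medium, 0.5% DMSO vehicle, 8-point half-log series to 100 uM in duplicate. ABCC3 mRNA by qRT-PCR, normalised to ACTB, GAPDH, POLR2A; bidirectional fit vs DMSO.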

[5] = read-out: ABC Transporter (ABCB11), ABCB11 (gene 8647); test: LTEA_HepaRG_ABCB11: Life Technologies and Expression Analysis (LTEA) Assay for ABC Transporter (ABCB11) using HepaRG (AID 2283463)
How it was run: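 HepaRG, 48 h exposure, 8-pt half-log CRC top 100 uM, 0.5% DMSO vehicle, duplicates. Readout: TaqMan qRT-PCR of ABCB11 mRNA, housekeeping-normalized (ACTB/GAPDH/POLR2A). Bidirectional fit vs DMSO baseline.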

[6] = read-out: ABC Transporter (ABCC2), ABCC2 (gene 1244); test: LTEA_HepaRG_ABCC2: Life Technologies and Expression Analysis (LTEA) Assay for ABC Transporter (ABCC2) using HepaRG (AID 2283464)
How it was run: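 Differentiated HepaRG cells in serum-free induction medium exposed 48 h to eight half-log concentrations up to 100 uM, 0.5% DMSO, in duplicate. ABCC2 mRNA measured by qRT-PCR (TaqMan, Fluidigm), normalized to ACTB, GAPDH and POLR2A. Fitted in both directions against DMSO.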

[7] = read-out: Broad substrate specificity ATP-binding cassette transporter ABCG2 (Homo sapiens) (UniProt Q9UNQ0); test: LTEA_HepaRG_ABCG2: Life Technologies and Expression Analysis (LTEA) Assay for ABC Transporter (ABCG2) using HepaRG (AID 2283465)
How it was run: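 HepaRG, 48 h exposure, 8-pt half-log series from 100 uM, 0.5% DMSO vehicle, duplicates. Readout: ABCG2 transcript by qRT-PCR (Fluidigm array), housekeeping-normalized; bidirectional curve fit relative to DMSO baseline.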

[8] = read-out: ATP-citrate lyase (ACLY), ACLY (gene 47); test: LTEA_HepaRG_ACLY: Life Technologies and Expression Analysis (LTEA) Assay for ATP-citrate lyase (ACLY) using HepaRG (AID 2283466)
How it was run: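 qRT-PCR readout of ACLY transcript after 48 h chemical treatment of HepaRG cells; expression normalized to three housekeeping genes. Eight-point half-log series, highest 100 uM, 0.5% DMSO vehicle. Gain or loss fitted against DMSO baseline.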

[9] = read-out: Peroxisomal acyl-coenzyme A oxidase 1 (ACOX1) gene, ACOX1 (gene 51); test: LTEA_HepaRG_ACOX1: Life Technologies and Expression Analysis (LTEA) Assay for Peroxisomal acyl-coenzyme A oxidase 1 (ACOX1) gene using HepaRG (AID 2283467)
How it was run: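 HepaRG, 48 h chemical exposure, 8-pt half-log series from 100 uM top, 0.5% DMSO vehicle, duplicates. Readout: ACOX1 mRNA by Fluidigm qRT-PCR, housekeeping-normalized; bidirectional fit vs DMSO baseline.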

[10] = read-out: Alkaline Phosphatase, Placental (ALPP) gene, ALPP (gene 250); test: LTEA_HepaRG_ALPP: Life Technologies and Expression Analysis (LTEA) Assay for Alkaline Phosphatase, Placental (ALPP) gene using HepaRG (AID 2283468)
How it was run: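 HepaRG cells plated 48 h, then exposed in duplicate for 48 h in serum-free induction medium to 8-point half-log series from 100 uM in 0.5% DMSO. ALPP mRNA by TaqMan qRT-PCR, normalized to ACTB/GAPDH/POLR2A; bidirectional fit versus DMSO.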

[11] = read-out: Bcl-2 (BAD) gene, BAD (gene 572); test: LTEA_HepaRG_BAD: Life Technologies and Expression Analysis (LTEA) Assay for Bcl-2 (BAD) gene using HepaRG (AID 2283469)
How it was run: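 HepaRG, 48 h exposure, 8-pt half-log curve from 100 uM in 0.5% DMSO, duplicates. Readout: TaqMan qRT-PCR for BAD mRNA, housekeeping-normalised (ACTB/GAPDH/POLR2A); gain or loss fitted against DMSO baseline.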

[12] = read-out: Bcl-2 (BAX) gene, BAX (gene 581); test: LTEA_HepaRG_BAX: Life Technologies and Expression Analysis (LTEA) Assay for Bcl-2 (BAX) gene using HepaRG (AID 2283470)
How it was run: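 qRT-PCR read-out of BAX mRNA, normalized to three housekeeping genes, after 48 h chemical exposure of human HepaRG cells in serum-free induction medium; eight-point half-log series, top 100 uM, 0.5% DMSO vehicle; bidirectional fit versus DMSO.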

[13] = read-out: adenosine kinase (ADK) gene, ADK (gene 132); test: LTEA_HepaRG_ADK: Life Technologies and Expression Analysis (LTEA) Assay for adenosine kinase (ADK) gene using HepaRG (AID 2283471)
How it was run: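 Read-out is ADK transcript level measured by qRT-PCR and normalised to three housekeeping genes. Cells are human HepaRG, dosed for 48 h at up to 100 uM in 0.5% DMSO. Gain or loss of signal is fitted against DMSO controls.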

[14] = read-out: Alpha-fetoprotein (AFP) gene, AFP (gene 174); test: LTEA_HepaRG_AFP: Life Technologies and Expression Analysis (LTEA) Assay for Alpha-fetoprotein (AFP) gene using HepaRG (AID 2283472)
How it was run: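 qRT-PCR (Fluidigm TaqMan) readout of AFP transcript, normalized to three housekeeping genes, fitted bidirectionally against 0.5% DMSO baseline. HepaRG cells received chemicals for 48 h in serum-free induction medium, top concentration 100 uM, half-log steps.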

BCL2L11 (gene 10018) = test: LTEA_HepaRG_BCL2L11: Life Technologies and Expression Analysis (LTEA) Assay for Bcl-2 (BCL2L11) gene using HepaRG (AID 2283473)
How it was run: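 Differentiated human HepaRG cells were exposed 48 h in serum-free induction medium to eight half-log concentrations up to 100 uM in 0.5% DMSO, in duplicate. BCL2L11 mRNA was quantified by TaqMan qRT-PCR, normalized to ACTB, GAPDH and POLR2A; induction or repression fitted versus DMSO.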

[15] = read-out: Apolipoprotein A-V (APOA5) gene, APOA5 (gene 116519); test: LTEA_HepaRG_APOA5: Life Technologies and Expression Analysis (LTEA) Assay for Apolipoprotein A-V (APOA5) gene using HepaRG (AID 2283474)
How it was run: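 Differentiated HepaRG cells in serum-free induction medium, exposed 48 h in duplicate to eight half-log concentrations topping at 100 uM (0.5% DMSO). APOA5 mRNA by Fluidigm TaqMan qRT-PCR, normalized to ACTB, GAPDH and POLR2A; bidirectional fit versus DMSO.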

[16] = read-out: Apoptosis regulator Bcl-2 (Homo sapiens) (UniProt P10415); test: LTEA_HepaRG_BCL2: Life Technologies and Expression Analysis (LTEA) Assay for Bcl-2 gene using HepaRG (AID 2283475)
How it was run: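 qRT-PCR read-out (Fluidigm TaqMan) of BCL2 transcript, normalised to three housekeeping genes, after 48 h chemical exposure of HepaRG cells; 8-point half-log series, top 100 uM, 0.5% DMSO vehicle. Gain or loss of signal fitted relative to DMSO baseline.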

[17] = read-out: Bcl-2 (BID) gene, BID (gene 637); test: LTEA_HepaRG_BID: Life Technologies and Expression Analysis (LTEA) Assay for Bcl-2 (BID) gene using HepaRG (AID 2283476)
How it was run: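 HepaRG, 48 h exposure, 8-pt half-log series, top 100 uM, 0.5% DMSO vehicle, duplicates. Readout: BID mRNA by TaqMan qRT-PCR; housekeeping-normalized; bidirectional curve fit vs DMSO baseline.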

Caspase-3 (Homo sapiens) = Caspase-3 (Homo sapiens) (UniProt P42574); test: LTEA_HepaRG_CASP3: Life Technologies and Expression Analysis (LTEA) Assay for cysteine-aspartic acid protease (CASP3) using HepaRG (AID 2283477)
How it was run: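 Differentiated HepaRG cells, plated 48 h, were treated in duplicate in serum-free induction medium for 48 h with eight half-log concentrations up to 100 uM in 0.5% DMSO. CASP3 mRNA measured by qRT-PCR, normalized to ACTB, GAPDH, POLR2A.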

[18] = read-out: Cytochrome P450 (CYP24A1), CYP24A1 (gene 1591); test: LTEA_HepaRG_CYP24A1: Life Technologies and Expression Analysis (LTEA) Assay for Cytochrome P450 (CYP24A1) using HepaRG (AID 2283478)
How it was run: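 HepaRG cells plated 48 h, then exposed in duplicate in serum-free induction medium for 48 h to 8-point half-log series from 100 uM in 0.5% DMSO. CYP24A1 mRNA by Fluidigm qRT-PCR, normalized to ACTB, GAPDH, POLR2A; bidirectional fit versus DMSO.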

Measured: outcome

Chain of Caspase-3 (Homo sapiens) (P42574 whole entry, looked up): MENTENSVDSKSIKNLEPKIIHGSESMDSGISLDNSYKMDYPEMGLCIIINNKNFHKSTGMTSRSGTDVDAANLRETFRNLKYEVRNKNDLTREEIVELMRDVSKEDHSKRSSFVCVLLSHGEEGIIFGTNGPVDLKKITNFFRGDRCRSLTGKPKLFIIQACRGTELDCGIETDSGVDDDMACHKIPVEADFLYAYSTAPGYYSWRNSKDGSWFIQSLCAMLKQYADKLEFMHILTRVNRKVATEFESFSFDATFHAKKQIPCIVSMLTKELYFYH
Chain of Broad substrate specificity ATP-binding cassette transporter ABCG2 (Homo sapiens) (Q9UNQ0 whole entry, looked up): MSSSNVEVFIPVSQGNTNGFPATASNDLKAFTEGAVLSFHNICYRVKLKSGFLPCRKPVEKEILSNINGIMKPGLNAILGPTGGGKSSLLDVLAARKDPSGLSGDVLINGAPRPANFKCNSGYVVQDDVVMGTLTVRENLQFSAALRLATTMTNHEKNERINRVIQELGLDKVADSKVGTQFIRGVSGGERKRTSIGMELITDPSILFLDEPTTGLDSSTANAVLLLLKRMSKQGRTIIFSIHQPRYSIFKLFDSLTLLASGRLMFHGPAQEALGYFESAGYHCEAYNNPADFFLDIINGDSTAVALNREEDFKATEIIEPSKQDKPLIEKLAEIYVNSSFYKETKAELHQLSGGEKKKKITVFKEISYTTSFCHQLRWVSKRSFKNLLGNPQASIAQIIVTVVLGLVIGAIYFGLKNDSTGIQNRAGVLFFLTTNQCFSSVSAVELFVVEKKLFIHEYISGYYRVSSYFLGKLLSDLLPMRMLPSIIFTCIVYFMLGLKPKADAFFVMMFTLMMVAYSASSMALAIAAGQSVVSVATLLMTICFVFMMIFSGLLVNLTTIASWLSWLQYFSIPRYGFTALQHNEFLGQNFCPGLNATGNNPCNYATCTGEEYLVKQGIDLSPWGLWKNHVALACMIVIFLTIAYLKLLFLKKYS
Chain of Apoptosis regulator Bcl-2 (Homo sapiens) (P10415 whole entry, looked up): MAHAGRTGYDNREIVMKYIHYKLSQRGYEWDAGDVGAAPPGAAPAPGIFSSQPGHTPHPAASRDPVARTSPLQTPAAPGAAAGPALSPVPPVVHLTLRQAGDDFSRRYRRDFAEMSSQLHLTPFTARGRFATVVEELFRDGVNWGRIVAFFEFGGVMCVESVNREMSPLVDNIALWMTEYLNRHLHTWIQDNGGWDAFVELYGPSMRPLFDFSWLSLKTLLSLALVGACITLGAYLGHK

O=C(O)c1ccc([N+](=O)[O-])cc1
inactive: [1] | [2] | [3] | [4] | [5] | [6] | [7] | [8] | [9] | [10] | [11] | [12] | [13] | [14] | BCL2L11 (gene 10018) | [15] | [16] | [17] | Caspase-3 (Homo sapiens) | [18]

From PubChem BioAssay (EPA / NIEHS)
